Only some compounds are listed: those with a hit (about 2.3% of all), similar ones and a draw of the others.
hiPSC survival: hiPSC single-cell survival enhancement; 0.044% of 360,000 active; survival enhancement, % at 20 µM; AID 602274; ATPlite luminescence; 100% = ROCK inhibitor wells, 0% = DMSO; in the data active = survival enhancement above about 18%;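 note: cells exposed to compounds for 16 hours before the ATP read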
TWEAK-Fn14 inh: inhibitors of TWEAK-Fn14 interaction signaling; TWEAK-stimulated Fn14 reporter cells, luciferase luminescence, 8 h; inhibition, % at 10 µM; 2% of 360,000 active; in the data active = inhibition above about 50%
KKLEB cytotox: counter-screen for CF NF-kB inhibitors: cytotoxicity. 0.36% of 360,000 active. AID 602141. KKLEB CF airway cells viability, ATPlite luminescence, overnight; stronger effect = lower value; cells stimulated with P. aeruginosa culture filtrate. activity change (cytotoxicity), % at 5 µM;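 active = corrected activity change at or below -50% at 5 µM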
LGR2 antag: blocks bursicon-induced cAMP signaling via Drosophila LGR2; HEK293 LGR2, CRE-luciferase, bursicon-stimulated, 4 h; 0.35% of 380,000 active; inhibition, % at 9.99 µM;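 active = drop in luminescence signal, shown as inhibition above about 50% in the replicate tests, limit read from the data, passing the limit was not always enough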;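 note: agonist challenge used bursicon conditioned medium at about half maximal strength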
HIF-2a block: inhibitors of HIF-2a; 786-0 RCC cells HIF-2a reporter, luciferase luminescence, overnight; inhibition, % at 18.8 µM; 0.72% of 360,000 active;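 active = inhibition of the luminescence signal of 40% or more relative to plate controls, in a single-dose primary screen at 18.75 µM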
CF NFkB inh: blocks PAF-induced NF-kB reporter in cystic fibrosis cells. inhibition, % at 5 µM. AID 588850. KKLEB NF-kB-GFP reporter, GFP fluorescence overnight. 0.86% of 360,000 active;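 active = at least 50% inhibition at 5 µM, scaled per plate between neutral and stimulator controls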;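 note: PAF is a Pseudomonas aeruginosa culture filtrate used as stimulus; plate controls were PAF-stimulated DMSO wells for no effect and unstimulated DMSO wells for full effect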
Mdm2-MdmX confirm: Mdm2/MdmX (human) interaction inhibition, confirmed. SaOS-2 split-luciferase Mdm2/MdmX complementation, luminescence. 99% of 740 active. inhibition, % at 8 µM. shares compounds with HIF-2a block;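 active = mean inhibition of the luminescence signal across two replicates at or above 26 percent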
HIF-2a conf: confirmation of HIF-2a inhibitors | shares compounds with HIF-2a block | 786-0 RCC cells, HIF-2a luciferase reporter luminescence, overnight | inhibition, % at 18.8 µM | 56% of 1,800 active | AID 651580;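 active = mean inhibition across four replicates of at least 40 percent at the single tested concentration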
HIF-1a counter: inhibits HIF-1a reporter, a counter-screen for HIF-2a inhibitors. shares compounds with HIF-2a block. MiaPaCa-2 HIF-1a luciferase reporter, desferoxamine, overnight. inhibition, % at 18.8 µM. 72% of 1,800 active. AID 651589;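 active = mean inhibition of the reporter signal across four replicates at the single tested dose of 50% or more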
Numbers without * were called inactive; ? = inconclusive; . = no result given.

SMILES	hiPSC survival	TWEAK-Fn14 inh	KKLEB cytotox	LGR2 antag	HIF-2a block	CF NFkB inh	HIF-2a conf	HIF-1a counter	others
CN(C)C(=O)C[C@@H]1CC[C@H](NC(=O)c2ccc(F)cc2)[C@H](CO)O1	.	.	.	1	.	.	.	.
Cc1sc2ncnc(Nc3ccc(N4CCOCC4)cc3)c2c1-c1ccccc1	2	25	-14	-2	45*	24	24	79*
CN1CCN(c2ccc(-c3cccc(NC(=O)COc4ccc(Cl)cc4)c3)nn2)CC1	0	14	-15	-34	-121	-9	.	.
OCCN1CCN(Cc2cc(Cl)c3cccnc3c2O)CC1	3	-1	9	20	7	-20	.	.
COc1ccc(-n2nc(C(=O)NCC(=O)Nc3cc(OC)c(OC)c(OC)c3)c3ccccc3c2=O)cc1	0	18	-6	10	6	-21	.	.
C[C@H]1CN([C@@H](C)CO)C(=O)Cc2cc(NC(=O)Cc3cn(C)c4ccccc34)ccc2O[C@@H]1CN(C)C(=O)NC1CCCCC1	.	.	.	12	.	.	.	.
CC(C)OP(=O)(Nc1cccc2ccccc12)OC(C)C	2	10	-14	7	10	-11	.	.
CN1CCN(C(=O)C[C@@H]2C=C[C@@H](NC(=O)c3ccc4c(c3)OCO4)[C@@H](CO)O2)CC1	.	.	.	16	.	.	.	.
O=C(O)CCCCCCCCCCC1CCC(O)C1O (stereo not drawn)	-1	44	-6	-5	54*	12	75*	52*
COc1cccc(N(C(=O)CCl)C(C(=O)NCCc2ccccc2)c2cccs2)c1 (stereo not drawn)	-3	59*	-90*	16	93*	94*	98*	107*
O=C1NC2(CCC3(CC2)OCCO3)NN1c1ccccc1	1	-7	16	4	8	-4	.	.
Cc1nc(SCc2cccc(C(=O)O)c2)nc2c1CCCC2	3	22	0	2	86*	-2	84*	25
O=C(c1ccccc1F)N1CC[C@H]2[C@H](CO)Nc3ccc(-c4ccc(F)cc4)cc3[C@H]21	.	.	.	-10	.	.	.	.
Cc1ccccc1N(CC(=O)NCc1ccc2c(c1)OCO2)C(=O)CCC(=O)Nc1ccccn1	2	0	4	.	9	6	.	.
O=C(Nc1cccc(Cl)c1)c1cc(N=Nc2ccc([N+](=O)[O-])cc2Cl)ccc1O	-1	83*	-32	-15	-84	76*	.	.	Mdm2-MdmX confirm=95*
COc1ccc(C(=O)Oc2ccc(F)cc2C(=O)/C=C/c2ccc(OC)c(OC)c2)cc1	0	26	-15	12	4	12	.	.
Cc1ccc(C(=O)OCn2ncc(Cl)c(Cl)c2=O)cc1	17	106*	-94*	.	92*	92*	98*	107*
Nc1cccc(-c2nc3ccccc3s2)c1	-4	34	-2	.	-67	-17	.	.
C=C(C(=O)c1ccccc1)C(CC(=O)c1ccccc1)c1ccccc1 (stereo not drawn)	-2	71*	-55*	?	95*	52*	57*	103*	Mdm2-MdmX confirm=102*
O=S(=O)(c1ccc2c(c1)C(=NO)c1cc(S(=O)(=O)N3CCCCC3)ccc1-2)N1CCCCC1	-3	13	-106*	.	87*	100*	82*	103*
COc1ccc(/C=N/Nc2cc(C)nc3ccc(Br)cc23)cc1	0	-51	-23	93*	46*	-127	-15	106*
Cc1ccc(-c2nnc(-c3ccccc3)c(-c3ccccc3)n2)cc1	0	-4	17	7	-62	5	.	.
Cc1cc(S(=O)(=O)ON2C(=O)c3ccccc3C2=O)ccc1F	0	-1	-8	14	34	8	.	.
C[C@@H](NC(=O)C[C@@H]1C[C@H]2c3cc(NC(=O)c4cccnc4)ccc3O[C@H]2[C@@H](CO)O1)c1ccccc1	.	.	.	6	.	.	.	.
COc1ccc2c3c(n(C)c2c1)[C@@H](CO)N(CC1CCOCC1)CC31CN(CC2CCOCC2)C1	.	.	.	-16	.	.	.	.
SMILES	hiPSC survival	TWEAK-Fn14 inh	KKLEB cytotox	LGR2 antag	HIF-2a block	CF NFkB inh	HIF-2a conf	HIF-1a counter	others
CC(=O)N(C)C[C@@H]1Oc2ncc(C#C[C@@H](C)O)cc2C(=O)N([C@H](C)CO)C[C@H]1C	.	.	.	10	.	.	.	.
CCC(=O)OCCNc1cc(Sc2nc3ccccc3[nH]2)c2nonc2c1[N+](=O)[O-]	-2	54*	-95*	7	86*	82*	84*	84*
O=C(/C=C/c1ccccc1)c1ccc2c(c1)OCO2	0	-11	-17	-70	-304	11	.	.
COc1ccc2cc1Oc1ccc(cc1)C[C@H]1c3cc(c(OC)cc3CCN1C)Oc1c(OC)c(OC)cc3c1[C@@H](C2)N(C)CC3	-5	-6	19	-10	7	6	.	.	Mdm2-MdmX confirm=100*
O=C(OCn1ncc(Cl)c(Cl)c1=O)c1ccc(C(F)(F)F)cc1	1	79*	-12	8	93*	49	60*	104*	Mdm2-MdmX confirm=103*
COc1ccc(NC(=O)C(=O)NCC2CCCN2S(=O)(=O)c2ccc(C)cc2)cc1 (stereo not drawn)	0	-9	-19	-11	42*	52*	33	49
COc1ccc(NC(=O)/C(C#N)=C/c2ccc(Sc3nncn3C)c([N+](=O)[O-])c2)cc1	0	13	0	13	43*	12	24	21
COc1ccc(-c2nc(-c3ccccn3)no2)cc1	-7	102*	-80*	100*	88*	-36	95*	98*	Mdm2-MdmX confirm=96*
COc1cc(C(=O)Oc2cccc(C(=S)N3CCOCC3)c2)cc(OC)c1OC	0	-11	24	3	6	-8	.	.
NCCN1C(=O)S/C(=C\c2ccc3c(c2)OCO3)C1=O	0	66*	11	31	86*	-14	95*	67*
COc1ccc(-c2cn[nH]c2N)cc1	0	2	12	.	-1	21	.	.
CC(C)CC(=O)/C(=C\c1ccc(Cl)cc1Cl)n1cncn1	-6	106*	-81*	.	94*	86*	94*	107*
CC(C)C#Cc1ccc2c(c1)O[C@@H](CN(C)C)[C@H](C)CN([C@@H](C)CO)S2(=O)=O	.	.	.	0	.	.	.	.
CCCC(=O)Nc1ccc2c(c1)C(=O)N(C)C[C@H](OC)[C@H](C)CN(CC1CCOCC1)[C@H](C)CO2	.	.	.	2	.	.	.	.
CCC(=O)Nc1ccc2c(c1)OC[C@@H](C)N(C(=O)Cc1ccccn1)C[C@H](C)[C@@H](OC)CN(C)C2=O	.	.	.	-3	.	.	.	.
CNC(=O)C[C@H]1CC[C@@H]2[C@@H](COc3ccc(NC(=O)Nc4cccc(F)c4)cc3C(=O)N2C)O1	.	.	.	9	.	.	.	.

Source: PubChem (several laboratories)
